Among the data in PubChem BioAssay (EPA / NIEHS) are AC50 and outcome values, retold here.

Experiment [1] is described as follows: ATG_PXRE_CIS: Attagene CIS-FACTORIAL HepG2 Assay for human Pregnane X Receptor Element (PXRE) (AID 2282957). The conditions noted are these: HepG2 Attagene CIS-FACTORIAL PXRE reporter, mRNA; actives raise or lower the signal. Put shortly: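 Cis-element reporter mRNA in human hepatoma HepG2 cells is measured 24 h post-dosing by RT-PCR, primer-extension labeling and capillary electrophoresis; gain or loss of signal is fitted relative to DMSO.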

Experiment [2] is described as follows: ATG_RORE_CIS: Attagene CIS-FACTORIAL HepG2 Assay for human RAR-related Orphan Receptor Element (RORE) (AID 2282959). The note with it: HepG2 Attagene cis-factorial RORE reporter, mRNA; actives raise or lower the signal. The method in brief:
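HepG2 cells transiently transfected with multiple cis-element reporter transcription units, exposed to chemical for 24 h. Reporter mRNA quantified by RT-PCR, 6-FAM primer-extension labeling, HpaI digestion and capillary electrophoresis; bidirectional fit versus DMSO baseline.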

The nature of experiment [3]: ATG_Sox_CIS: Attagene CIS-FACTORIAL HepG2 Assay for human SRY-box transcription factor (SOX) (AID 2282960). The conditions noted are these: HepG2 Attagene cis-factorial SOX reporter, mRNA; actives raise or lower the signal. Put shortly: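 HepG2 cells transiently transfected with cis-element-driven multiple reporter transcription units, dosed 24 h; reporter mRNA measured by RT-PCR, FAM labelling, HpaI digestion and capillary electrophoresis. Bidirectional fit versus DMSO baseline.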

Experiment [4] is described as follows: ATG_SREBP_CIS: Attagene CIS-FACTORIAL HepG2 Assay for human Sterol Regulatory Element Binding (SREBP) (AID 2282962). The note with it: HepG2 Attagene cis-factorial SREBP reporter, mRNA; actives raise or lower the signal. The method in brief: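 Transfected HepG2 (cis-regulated reporter library, endogenous TFs) → compound 24 h → total RNA → oligo(dT) RT → reporter-specific PCR → FAM primer extension, HpaI cut → CE fluorescence. Fit bidirectional vs DMSO.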

Experiment [5] deals with Signal transducer and activator of transcription 3 (Homo sapiens) (UniProt P40763). Nature of the experiment: ATG_STAT3_CIS: Attagene CIS-FACTORIAL HepG2 Assay for human Signal Transducer and Activator of Transcription 3 (STAT3) (AID 2282963). The conditions noted are these: HepG2, Attagene cis-factorial STAT3 reporter transcription; actives raise or lower the signal. The method in brief:
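Endogenous STAT3-responsive cis-element activity was read in transiently transfected HepG2 cells after 24 h treatment. Reporter transcripts were quantified via RT-PCR and capillary electrophoresis, with DMSO as negative control and bidirectional curve fitting.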

The nature of experiment [6]: ATG_TA_CIS: Attagene CIS-FACTORIAL HepG2 Assay for human TA Basal Promoter (AID 2282964). The conditions noted are these: HepG2 Attagene CIS-factorial TA basal promoter reporter; actives raise or lower the signal. Put shortly:
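HepG2 cells transiently transfected with multiple reporter units under cis promoter elements, reporting endogenous transcription factor activity; this endpoint tracks the TA basal promoter as background control. Reporter mRNA after 24 h dosing measured by RT-PCR/capillary electrophoresis; bidirectional fits versus DMSO.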

The nature of experiment [7]: ATG_TAL_CIS: Attagene CIS-FACTORIAL HepG2 Assay for human TAL Basal Promoter (AID 2282966).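 Further: background control endpoint measuring basal TAL promoter reporter mRNA not a specific factor.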 The conditions noted are these: HepG2 Attagene cis-factorial TAL promoter reporter; actives raise or lower the signal. Put shortly: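 In this cell-based multiplex, HepG2 liver cells bearing cis-promoter reporter constructs are dosed for 24 hours. Total RNA is reverse-transcribed and amplified, labelled fragments are sized by capillary electrophoresis, and signal changes are fitted bidirectionally versus DMSO.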

Experiment [8] is described as follows: ATG_PPRE_CIS: Attagene CIS-FACTORIAL HepG2 Assay for human Peroxisome Proliferator-activated Response Element (PPRE) (AID 2282958). The conditions noted are these: HepG2 PPRE cis-element reporter, Attagene transcription factor profiling; actives raise or lower the signal. Put shortly:
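HepG2 cells transiently transfected with multiplexed cis-element reporter units measure endogenous transcription factor activity. After 24 h compound exposure, reporter mRNA is quantified by RT-PCR, 6-FAM labeling, HpaI digestion and capillary electrophoresis; bidirectional fits are made against DMSO baseline.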

Experiment [9] addresses Transcription factor Sp1 (Homo sapiens) (UniProt P08047). As to the kind of experiment: ATG_Sp1_CIS: Attagene CIS-FACTORIAL HepG2 Assay for human Specificity Protein 1 (Sp1) (AID 2282961). The conditions noted are these: HepG2 Sp1 cis-reporter transcription, actives raise or lower the signal. Put shortly:
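HepG2 cells transiently transfected with multiple reporter transcription units driven by cis-regulatory elements; Sp1-responsive reporter mRNA measured 24 h after dosing by RT-PCR and capillary electrophoresis fluorescence, fitted bidirectionally against DMSO baseline.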

Experiment [10] is described as follows: ATG_TCF_b_cat_CIS: Attagene CIS-FACTORIAL HepG2 Assay for human T-Cell-Factor with beta-catenin (TCF/b-cat) (AID 2282965). The note with it: HepG2 TCF/beta-catenin cis-reporter transcription, actives raise or lower the signal. The method in brief:
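Measured: reporter mRNA in HepG2 transiently transfected with cis-promoter reporter units, 24 h after chemical addition. Fitting was bidirectional, DMSO as negative control.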

The source made the active and inactive calls. How the source made its calls: active means hit-call score of the fitted dose curve at least 0.9, where 1 is the maximum; inactive means score below 0.9.

Transcription factor Sp1 (Homo sapiens), sequence (P08047 whole entry, looked up): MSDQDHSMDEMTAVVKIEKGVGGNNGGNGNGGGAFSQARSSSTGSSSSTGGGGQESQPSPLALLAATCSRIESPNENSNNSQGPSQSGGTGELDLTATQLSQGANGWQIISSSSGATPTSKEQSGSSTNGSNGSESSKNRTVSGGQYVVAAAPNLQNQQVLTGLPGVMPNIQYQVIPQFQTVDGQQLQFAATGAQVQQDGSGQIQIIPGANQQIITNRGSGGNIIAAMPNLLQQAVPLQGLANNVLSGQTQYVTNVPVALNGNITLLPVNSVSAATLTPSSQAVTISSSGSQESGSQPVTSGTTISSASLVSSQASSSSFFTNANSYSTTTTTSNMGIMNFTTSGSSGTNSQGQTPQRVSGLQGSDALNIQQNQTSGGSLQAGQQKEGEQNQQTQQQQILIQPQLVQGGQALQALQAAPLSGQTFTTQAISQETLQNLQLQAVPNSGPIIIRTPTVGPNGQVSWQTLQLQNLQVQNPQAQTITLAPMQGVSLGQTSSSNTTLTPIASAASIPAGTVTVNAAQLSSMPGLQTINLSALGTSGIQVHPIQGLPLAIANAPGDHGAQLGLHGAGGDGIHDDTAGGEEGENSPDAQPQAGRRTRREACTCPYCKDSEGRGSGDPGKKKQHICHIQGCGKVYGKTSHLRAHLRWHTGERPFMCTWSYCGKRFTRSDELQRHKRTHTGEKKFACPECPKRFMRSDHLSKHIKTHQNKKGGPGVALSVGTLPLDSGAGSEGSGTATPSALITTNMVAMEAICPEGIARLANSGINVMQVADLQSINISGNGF
Signal transducer and activator of transcription 3 (Homo sapiens), sequence (P40763 whole entry, looked up): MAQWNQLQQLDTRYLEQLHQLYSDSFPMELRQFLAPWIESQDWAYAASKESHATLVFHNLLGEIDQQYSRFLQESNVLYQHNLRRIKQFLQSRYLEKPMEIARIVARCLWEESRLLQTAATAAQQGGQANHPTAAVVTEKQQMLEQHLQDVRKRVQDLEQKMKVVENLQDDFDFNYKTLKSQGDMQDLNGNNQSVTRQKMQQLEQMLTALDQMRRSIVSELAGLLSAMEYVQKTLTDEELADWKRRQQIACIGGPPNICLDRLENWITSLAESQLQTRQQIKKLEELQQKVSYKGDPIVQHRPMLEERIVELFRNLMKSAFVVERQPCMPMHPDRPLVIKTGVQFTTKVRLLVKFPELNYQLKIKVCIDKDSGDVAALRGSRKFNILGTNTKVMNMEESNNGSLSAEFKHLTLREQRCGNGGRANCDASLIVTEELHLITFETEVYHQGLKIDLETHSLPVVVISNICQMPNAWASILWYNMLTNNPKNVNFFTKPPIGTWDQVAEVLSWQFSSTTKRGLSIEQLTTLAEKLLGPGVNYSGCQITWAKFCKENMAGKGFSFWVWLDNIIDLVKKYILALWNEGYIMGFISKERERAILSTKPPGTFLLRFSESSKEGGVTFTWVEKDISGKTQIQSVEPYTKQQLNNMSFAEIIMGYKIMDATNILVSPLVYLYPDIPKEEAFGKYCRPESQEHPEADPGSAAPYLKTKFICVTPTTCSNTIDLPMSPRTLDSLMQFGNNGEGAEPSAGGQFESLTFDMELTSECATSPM

As to `C#CC(C)(C)NC(=O)c1cc(Cl)cc(Cl)c1`, the values for the AC50 in [1] and in [4] were 7.44 µM (active) and 50 µM (active), respectively. Moreover, the result in experiment [2], in experiment [3], in experiment [5], in [6] and in [7] was inactive.
On to `CNc1cnn(-c2cccc(C(F)(F)F)c2)c(=O)c1Cl`, for which the AC50 (in general, the concentration at which the activity in the assay is half-maximal) in [1] is 20.1 µM (active); in experiment [2], 27.6 µM (active). The call in experiment [8], in experiment [3], in [4], in experiment [5], in [6] and in [7] was inactive.
As to `CCc1cccc(C)c1N(C(=O)CCl)C(C)COC` (stereo not drawn), the half-maximal activity concentration (AC50) in [1] is 0.603 µM (active). The compound was called inactive in experiment [3], in experiment [4], in [5], in [6] and in experiment [7].
In the case of `CCCSP(=O)(OCC)SCCC`, the AC50 in experiment [1] was 15.2 µM (active). The call in [2], in [3], in experiment [4], in [5], in [6] and in [7] was inactive.
Regarding `CCC(=NOC/C=C/Cl)C1=C(O)CC(C2CCOCC2)CC1=O` (stereo not drawn), the compound was called inactive in experiment [1], in experiment [8], in experiment [2], in experiment [3], in [4] and in [5]. Also, the result in [6] and in [7] was inactive.
On to `CC[C@H](C)[C@H]1O[C@]2(C=C[C@@H]1C)C[C@@H]1C[C@@H](C/C=C(\C)[C@@H](O[C@H]3C[C@H](OC)[C@@H](O[C@H]4C[C@H](OC)[C@@H](NC)[C@H](C)O4)[C@H](C)O3)[C@@H](C)/C=C/C=C3\CO[C@@H]4[C@H](O)C(C)=C[C@@H](C(=O)O1)[C@]34O)O2`, for which the call in experiment [1], in experiment [2], in experiment [3], in [9], in experiment [4] and in experiment [5] was inactive. In addition, the compound was classed as inactive in experiment [6], in experiment [10] and in [7].
With `CCCOCC(=Nc1ccc(Cl)cc1C(F)(F)F)n1ccnc1`, the AC50 was 3.63 µM (active) in experiment [1], 2.67 µM (active) in [8] and 7.5 µM (active) in experiment [4]. Also, the result in experiment [3], in [9], in [5], in experiment [6], in experiment [10] and in experiment [7] was inactive.
For `CSc1nnc(C(C)(C)C)c(=O)n1N`, the compound was called inactive in experiment [1], in [2], in experiment [3], in experiment [9], in experiment [4] and in [5]. Further, the result in [6], in experiment [10] and in [7] was inactive.
Turning to `CCCOc1nn(C(=O)NS(=O)(=O)c2ccccc2C(=O)OC)c(=O)n1C`, the AC50 in experiment [1] is 50 µM (active). Besides, the compound was called inactive in experiment [8], in experiment [2], in experiment [3], in experiment [4], in [5] and in experiment [6]. Moreover, the call in experiment [7] was inactive.
For `CCC(=O)Nc1ccc(Cl)c(Cl)c1`, the AC50 in [1] and in experiment [4] was 50 µM (active) each time. The result in [2], in [3], in [9], in experiment [5], in experiment [6] and in experiment [7] was inactive.
On to `CSc1nc(NC(C)C)nc(NC(C)C)n1`, for which the AC50 in experiment [1] was 4.94 µM (active). The outcome in experiment [2], in [3], in experiment [9], in experiment [4], in experiment [5] and in [6] was inactive. For the same compound, the outcome in experiment [7] was inactive.
For `CCCSP(=O)(OCC)Oc1ccc(Br)cc1Cl` (stereo not drawn), the figures for the AC50 in [1] and in [4] were 3.04 µM (active) and 1.31 µM (active), respectively. The outcome in experiment [8], in experiment [2], in experiment [3], in [5], in [6] and in experiment [7] was inactive.
As to `CCc1cccc(CC)c1N(COC)C(=O)CCl`, the AC50 in experiment [1] is 1.15 µM (active). Besides, the compound was classed as inactive in [8], in experiment [2], in experiment [3], in [4], in [5] and in experiment [6]. In addition, the outcome in experiment [7] was inactive.
`CC(=NC#N)N(C)Cc1ccc(Cl)nc1`: in experiment [1], the AC50 was 64.9 µM (active). Besides, the outcome in experiment [8], in [2], in [3], in experiment [4], in experiment [5] and in experiment [6] was inactive. In experiment [7], the outcome was inactive.
On to `O=c1ccc(=O)[nH][nH]1`, for which the AC50 in [1] is 26.7 µM (active). Besides, the result in [2], in [3], in [9], in experiment [4], in experiment [5] and in [6] was inactive. Moreover, the outcome in experiment [10] and in [7] was inactive.
With `CC(Oc1cccc(Cl)c1)C(=O)O` (stereo not drawn), the outcome in experiment [1], in [8], in experiment [2], in [3], in [4] and in [5] was inactive. The outcome in experiment [6] and in experiment [7] was inactive.
On to `CCOP(=O)(OCC)Oc1cc(C)nc(C(C)C)n1`, for which the compound was classed as inactive in [1], in experiment [8], in experiment [2], in experiment [3], in [4] and in experiment [5]. The outcome in experiment [6] and in experiment [7] was inactive.
Consider `CCCCN(CC)c1c([N+](=O)[O-])cc(C(F)(F)F)cc1[N+](=O)[O-]`, for which the AC50 in [1] is 7.62 µM (active). The compound was called inactive in experiment [8], in experiment [2], in experiment [3], in [4], in [5] and in experiment [6]. The outcome in experiment [7] was inactive.
As for `COc1cc(OC)nc(Sc2cccc(Cl)c2C(=O)O)n1`, the outcome in [1], in experiment [2], in [3], in [9], in experiment [4] and in [5] was inactive. Besides, the compound was classed as inactive in experiment [6], in experiment [10] and in experiment [7].
